# Only some compounds are listed: those with a hit (about 12% of all), similar ones and a draw of the others.
# G9a block: qHTS Assay for Inhibitors of Histone Lysine Methyltransferase G9a; 8.8% of 350,000 active; AID 504332, 2011; Potency, µM (titrated, usually from 102 µM), inactives show at the highest dose activity, negative = inhibition, actives largely listed as inhibitors; Histone-lysine N-methyltransferase EHMT2 (Homo sapiens), Q96KQ7; G9a H3K9 monomethylation, AlphaScreen, 2 h; further: on the % scale 0 is the no-effect control and ±100 the full control effect; nearly all actives have a fitted effect of over 75% in size
# Target sequence (Q96KQ7 913-1193 limits assumed): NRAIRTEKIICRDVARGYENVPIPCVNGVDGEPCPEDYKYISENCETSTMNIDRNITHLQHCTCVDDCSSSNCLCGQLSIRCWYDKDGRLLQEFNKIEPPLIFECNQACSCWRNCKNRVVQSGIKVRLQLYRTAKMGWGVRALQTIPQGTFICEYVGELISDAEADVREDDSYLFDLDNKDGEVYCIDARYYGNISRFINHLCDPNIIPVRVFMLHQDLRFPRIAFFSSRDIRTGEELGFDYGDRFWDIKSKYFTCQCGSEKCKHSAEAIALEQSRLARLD
#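 G9a (20 nM) was preincubated 15 min with compound, then reacted 2 h at room temperature with 500 nM biotin-H3K9 peptide and 20 µM SAM. Monomethyl-H3K9 detected by AlphaScreen using anti-H3K9me1 antibody.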
# HP1b chromo inh: HTS for Inhibitors of HP1-beta Chromodomain Interactions with Methylated Histone Tails; Chromobox protein homolog 1 (Homo sapiens), P83916; Potency, µM (titrated, usually from 114 µM), for inactives: at the top dose activity change, negative = inhibition, hits mostly inhibitors; AlphaScreen HP1-beta / biotin-H3K9me3 peptide binding; 0.56% of 390,000 active; further: nearly all actives have a fitted effect of over 70% in size
# Target sequence (P83916 whole entry, looked up): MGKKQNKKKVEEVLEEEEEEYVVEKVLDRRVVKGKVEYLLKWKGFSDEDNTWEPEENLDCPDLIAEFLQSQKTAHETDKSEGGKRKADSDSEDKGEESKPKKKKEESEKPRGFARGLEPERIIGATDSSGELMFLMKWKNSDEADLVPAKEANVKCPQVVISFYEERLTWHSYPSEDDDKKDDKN
#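 AlphaScreen: HP1-beta (50 nM) preformed 30 min with biotin-H3(1-18)K9me3 peptide (50 nM) in PBS pH 7.4, 0.01% Tween-20. Compound added for 30 min at RT, then streptavidin donor/nickel chelate acceptor beads (10 ug/mL) for 30 min.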
# JMJD2A Tudor inh: qHTS Assay for Inhibitors of JMJD2A-Tudor Domain; Lysine-specific demethylase 4A (Homo sapiens), O75164; AlphaScreen JMJD2A-Tudor / H3K4me3 peptide binding; Potency, µM (highest dose often 114 µM), for inactives: at the highest dose activity change, negative = inhibition, hits mostly inhibitors; 4.4% of 390,000 active; further: on the % scale 0 is the no-effect control and ±100 the full control effect; nearly all actives have a fitted effect of over 50% in size
# PLK1 PBD block: qHTS for Inhibitors of PLK1-PDB (polo-like kinase 1 - polo-box domain): Primary Screen; Serine/threonine-protein kinase PLK1 (Homo sapiens), P53350; Potency, µM, without a hit: max response, negative = inhibition, usual class: inhibitors; Plk1 PBD binding of FITC phosphopeptide, fluorescence polarization; 2.8% of 360,000 active; further: series mostly up to about 57 µM; on the % scale 0 is the no-effect control and ±100 the full control effect; nearly all actives have a fitted effect of over 65% in size
# Sfp PPTase inh: qHTS Assay for Inhibitors of Bacillus subtilis Sfp phosphopantetheinyl transferase (PPTase). 4'-phosphopantetheinyl transferase ffp (Bacillus subtilis), Q9F4F7. Biochemical Sfp PPTase activity, qHTS. Potency, µM, for the others: largest response in the series, negative = inhibition, usual class: inhibitors. 3.5% of 310,000 active. AID 1490, 2009;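 further: the enzyme is Sfp with the accession as filed and its product quenches rhodamine fluorescence; 0% = enzyme reaction without inhibitor and -100% = no enzyme wells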
#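 Sfp 15 nM + cpd, 15 min RT; start w/ rhodamine-CoA 5 uM, BHQ-2-YbbR 12.5 uM (final); 50 mM Hepes pH 7.6, 10 mM MgCl2, 0.01% NP-40, 0.01% BSA; read 525/598 nm at 0 and 30 min.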
# BAZ2B block: qHTS Assay for Inhibitors of BAZ2B; Potency, µM (series often up to 114 µM), inactives show at the top dose activity change, negative = inhibition, hits mostly inhibitors; AlphaScreen BAZ2B-H3K14Ac peptide displacement; 4.4% of 360,000 active; Bromodomain adjacent to zinc finger domain protein 2B (Homo sapiens), Q9UIF8; further: on the % scale 0 is the no-effect control and ±100 the full control effect; nearly all actives have a fitted effect of over 60% in size
#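 Multi-concentration screen (max 110 uM) measuring displacement of acetylated histone H3 peptide from BAZ2B by AlphaScreen, using 50 nM protein, 50 nM peptide and 10 ug/mL streptavidin donor plus Ni-chelate acceptor beads.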
# * = called active by the depositor; ? = inconclusive; . = no result given; [ ] = dose if it differs, or a comment. The call rests on the fitted dose curve; in most records, active means well fitted curve in the direction sought with a large enough effect; inconclusive means small, poorly fitted or top-dose-only effect, or another doubt; inactive means no such curve, though single readings can be large; an effect the other way counts as inactive or inconclusive. Potency means the concentration at half of the fitted maximal effect.
SMILES,G9a block,HP1b chromo inh,JMJD2A Tudor inh,PLK1 PBD block,Sfp PPTase inh,BAZ2B block
CC1=NN(c2ccccc2)C(=O)C1/C=C1\NC(=S)NC1=O (stereo not drawn),?,?,56µM*,19µM*,-3%,?
CC1(C)Cc2ccccc2-c2n[nH]c(=S)n21,13µM*,-2%,3.2µM*,?,45µM*,-16%
CCOC(=O)CSc1nc(C2CC2)cc(-c2ccc(Cl)cc2)c1C#N,-2%[59 µM],20%,-17%,24µM*,18µM*,19%
Cn1c(CNS(=O)(=O)c2ccc(Cl)cc2)n[nH]c1=S,?,33%,6.3µM*,-6%,-1%,9%
CCOc1ccc(OCCOc2ccc(/C=C/C(=O)O)cc2OCC)cc1,?,6%,-7%,-6%,17%,-2%
CC(CC(O)C1OC1(C)C)C1CCC2(C)C3=CCC4C(C)(C)C(=O)CCC4(C)C3CC[C@@]12C (stereo partly drawn),-10%[2.33 µM],.,.,.,-21%,.
COc1ccc([C@@H]2[C@H]3CN(C(C)=O)CC=C3C(C#N)=C(N)C2(C#N)C#N)c2ccccc12,45µM*,35%,-7%,-9%,10%,-4%
Cc1cc(C)c(S(C)(=O)=O)c(Oc2ccccc2C)n1,10%,-6%,-23%[11.4 µM],21µM*,16%,2%
CC(=O)Nc1ccc(C)c(NS(=O)(=O)c2cccc(C(F)(F)F)c2)c1,-5%,24%,-11%,-5%,6%,-4%
FC(F)(Cl)c1nnc2ccc(Sc3ccccn3)nn12,25µM*,41%,-1%,21µM*,-9%,-20%
Cc1ccc(-c2[nH]nc(N)c2N=Nc2ccccc2C)cc1,?,?,25µM*,0%,10%,?
CCOC(=O)CSc1nc2cc3c(cc2c(=O)n1CCCCCC(=O)NCc1ccc(OC)cc1)OCO3,7%[59 µM],8%,-14%,.,.,-1%
CC(C)CN(C(=O)CSc1nncn1-c1ccccc1)c1c(N)n(CC(C)C)c(=O)[nH]c1=O,18%[59 µM],34%,-6%,-15%,-2%,-1%
COc1ccc(N2CCN(C(c3cccc(OC)c3OC)c3nnnn3C3CCCC3)CC2)cc1 (stereo not drawn),13µM*,?,45µM*,-11%,-7%,40µM*
CCNc1cccc(S(=O)(=O)N2CCN(S(=O)(=O)c3ccc4c(c3)OCCO4)CC2)c1,.,.,-35%,.,.,.
CSc1nc2ccc(NC(=O)c3ccc(F)c(F)c3)cc2s1,9%,34%,-1%,-3%,9%,-4%
O=C(NCc1ccco1)C1CCCN(S(=O)(=O)c2ccc(-n3cnnn3)cc2)C1 (stereo not drawn),56µM*,18%,-33%,-10%,40µM*,?
O=C(/C=C/c1ccco1)NC(=S)Nc1ccccc1O,32µM*,?,-8%[11.4 µM],-29%,-54%,40µM*
Cc1cccc(C)c1NC(=O)CSCc1cnn(-c2ccccc2)c1-n1cccc1,-40%[59 µM],-14%,-33%,.,.,-32%
Cc1ccc(OCCCC(=O)Nc2cc(Cl)ccc2-n2cncn2)cc1,-1%[2.33 µM],26%,-2%,-5%,.,-3%
O=C(O)c1ccc(CNC(=O)c2ccc3c(c2)C(=O)N(Cc2cccnc2)C3=O)cc1,-42%,24%,2%,-18%,8%,11%
CN(Cc1ccc2ccccc2c1)C(=O)c1ccc(C(F)(F)F)cc1,55%,32%,40%,-16%,7%,37%
CC1Cn2c(nnc2-c2ccccc2O)S1 (stereo not drawn),8.9µM*,33%,?,-3%,-4%,?
CC(=O)Oc1ccc(N2C(=O)C3C(C2=O)C2(C)C=CC3(C)O2)cc1 (stereo not drawn),5.6µM*,.,.,.,7.9µM*,-11%
COc1cc(/C=N/NC(=O)C(Cc2c[nH]c3ccccc23)NC(=O)OCC(C)C)cc([N+](=O)[O-])c1OCc1ccccc1 (stereo not drawn),?,27%,-17%,3%,16%,-37%
SMILES,G9a block,HP1b chromo inh,JMJD2A Tudor inh,PLK1 PBD block,Sfp PPTase inh,BAZ2B block
COc1ccc(NC(=O)CS(=O)(=O)c2cccc(Cl)c2)cc1,5%,11%,?,21µM*,7%,-16%
O=S(=O)(Nc1ccccc1Cl)c1cc(NC(=S)NCCN2CCOCC2)ccc1Cl,-19%[59 µM],10%,-30%,-29%,-1%,-21%
COc1cc(OC)cc(-c2nnc3n2N=C(c2ccc(OC)cc2OC)CS3)c1,.,.,?,.,56µM*,.
O=C(c1cc(C(F)(F)F)cc(C(F)(F)F)c1)N1CCC2(CC1)CCN(c1ccncc1)CC2,6%[12.7 µM],.,.,.,17%,.
COCCNC(=O)CSc1nc2scc(-c3ccccc3)c2c(=O)[nH]1,50µM*,14%,-10%,-23%,16%,-23%
COc1ccc(OC)c(C(c2nnnn2C2CCCC2)N2CCN(c3ccccc3F)CC2)c1 (stereo not drawn),-5%[59 µM],-2%,-34%,-4%,8%,50µM*
CCn1cc(CN2CCCC(C(=O)Nc3ccc(-c4cscn4)cc3)C2)cn1 (stereo not drawn),.,7%,-20%,-9%,15%,-5%
O=C(Nc1ccc2c(c1)OCO2)c1ccc2c(c1)S(=O)(=O)c1ccccc1C2=O,.,10%,-19%,-19%,.,.
Cc1ccc(-c2noc(Cn3cc(S(=O)(=O)N4CCCC4)ccc3=O)n2)cc1,16%[12.7 µM],41%,8%,3%,.,-5%
CCn1c(SCC(=O)Nc2ccc3c(c2)n(C)c(=O)n3C)nnc1-c1ccncc1,.,10%,-12%,-12%,-4%,?
COc1ccc(N=Cc2nc(-c3ccccc3)oc2OC(C)=O)cc1,.,49%,-20%,?,-6%,-1%
CC(=O)N1CCN(S(=O)(=O)c2cccc(C(=O)Nc3ccc(OC(F)F)cc3)c2)CC1,34%,22%,-7%,-17%,-4%,-2%
COc1ccc(NC(=O)CN(C)CC(=O)Nc2ccccc2SC)cc1,8.9µM*,?,32µM*,-15%,?,20µM*
CC(C)CCSc1cc(NCCO)c([N+](=O)[O-])c2nonc12,50µM*,22%,-31%,-26%,-13%,-33%
COc1ccc(-n2c(-c3ccccc3)nnc2-c2ccc(Cl)cc2)cc1,-30%,10%,-8%,-5%,-2%,0%
Cc1ccsc1C=C1C(=O)c2ccccc2C1=O,28µM*,-7%,?,?,3%,?
O=C(O)c1ccccc1C(=O)Nc1cccc([N+](=O)[O-])c1,-6%,38%,-6%,2%,14%,3%
